Reference: PubChem BioAssay AID1456 (Vanderbilt High Throughput Screening Facility, 2008)
The campaign covered roughly 190,000 compounds. About 4,100 (2.2%) were called active.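 Rule for the calls: active = thallium flux slope and its plate-corrected score both differing from the plate sample mean at a set confidence after two filtering rounds, in either direction; inactive = the rest.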 This excerpt belongs to a sample that is enriched for actives.

target: Solute carrier family 12 member 5 (Homo sapiens) (UniProt Q9H2X9); assay: KCC2 cotransporter modulators, thallium flux, primary screen, cell-based, HEK293 KCC2, FluoZin-2 fluorescence, MLSMR (AID 1456); conditions: KCC2 cells, thallium flux FluoZin-2 fluorescence; at 10 µM;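 for B-score of Tl+ flux slope (higher = more flux/activation; lower = inhibition): slope of fluorescence scaled to starting intensity during 10 to 20 s after thallium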
Sequence (Q9H2X9 whole entry, looked up): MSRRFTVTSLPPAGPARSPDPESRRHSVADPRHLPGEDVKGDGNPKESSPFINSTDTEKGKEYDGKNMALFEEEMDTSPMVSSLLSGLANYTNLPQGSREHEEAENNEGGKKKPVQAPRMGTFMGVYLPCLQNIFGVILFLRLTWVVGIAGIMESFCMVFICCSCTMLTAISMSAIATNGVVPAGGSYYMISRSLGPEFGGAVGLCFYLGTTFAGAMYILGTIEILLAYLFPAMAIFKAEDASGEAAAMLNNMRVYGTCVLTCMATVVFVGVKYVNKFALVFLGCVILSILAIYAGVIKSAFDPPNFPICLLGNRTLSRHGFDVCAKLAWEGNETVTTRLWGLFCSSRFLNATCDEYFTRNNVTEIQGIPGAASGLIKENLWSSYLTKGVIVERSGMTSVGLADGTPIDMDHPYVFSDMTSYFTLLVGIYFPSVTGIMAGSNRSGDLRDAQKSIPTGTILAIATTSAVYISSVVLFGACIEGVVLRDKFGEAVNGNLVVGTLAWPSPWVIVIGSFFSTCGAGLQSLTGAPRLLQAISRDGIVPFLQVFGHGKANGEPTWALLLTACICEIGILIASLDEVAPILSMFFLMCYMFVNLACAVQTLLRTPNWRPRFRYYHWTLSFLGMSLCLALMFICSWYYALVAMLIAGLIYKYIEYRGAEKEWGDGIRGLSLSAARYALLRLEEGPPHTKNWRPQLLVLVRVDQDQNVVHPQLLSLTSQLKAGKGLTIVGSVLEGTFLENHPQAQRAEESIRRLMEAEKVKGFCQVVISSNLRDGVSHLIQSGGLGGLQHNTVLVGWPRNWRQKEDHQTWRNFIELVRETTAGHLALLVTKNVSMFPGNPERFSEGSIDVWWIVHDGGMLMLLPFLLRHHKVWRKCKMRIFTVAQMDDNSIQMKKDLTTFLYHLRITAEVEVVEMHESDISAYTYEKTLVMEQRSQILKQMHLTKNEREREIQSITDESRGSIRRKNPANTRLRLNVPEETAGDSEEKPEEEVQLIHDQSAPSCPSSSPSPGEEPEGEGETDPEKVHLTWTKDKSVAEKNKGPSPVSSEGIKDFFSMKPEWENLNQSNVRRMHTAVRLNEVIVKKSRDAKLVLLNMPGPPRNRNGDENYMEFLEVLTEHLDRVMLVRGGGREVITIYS

B-score of Tl+ flux slope (higher = more flux/activation; lower = inhibition), inactive:
O=C(Nc1nnc(Cc2ccc(Cl)cc2)s1)c1ccncc1 -2.1
CC(C)CC(=O)NC(=S)NNC(=O)c1cccc([N+](=O)[O-])c1 0.86
COc1ccc(/C=C/C(=O)Nc2ccc(C)cc2)cc1S(=O)(=O)N1CCOCC1 0.752
COc1ccc(S(=O)(=O)Nc2cccnc2)c(Cl)c1Cl 0.54
Cc1ccc(Cl)c(OCC(=O)NN2CCN(C)CC2)c1 0.242
COc1cccc(Nc2nc(N)c([N+](=O)[O-])c(NCc3ccco3)n2)c1 -0.0593
COc1ccc(-n2c(C)csc2=S)cc1 0.0167
CCn1c(=O)cc(O)c2ccccc21 0.265
Fc1ccc(NC(=S)N2CCc3[nH]c4ccccc4c3C2)cc1 -0.241
COc1ccc(/C=C(/CC(=O)Nc2ccc(C)cc2)c2nc3ccccc3s2)cc1 -0.666
CC1CCCCN1S(=O)(=O)c1ccc(S(=O)(=O)N(CC(=O)Nc2ccccc2)Cc2cccs2)cc1 (stereo not drawn) 0.0298
O=C(NCCc1ccccc1)Oc1ccc(Cl)cc1 -2.47
O=C(COC(=O)c1ccccc1SCC(=O)NC1CCCCC1)NC1CCCCC1 0.427
Cc1ccc(SCc2c(C(=O)N/N=C/C3CC=CCC3)nnn2-c2nonc2N)cc1 (stereo not drawn) -0.374
CCOC(=O)C1CCCN(C(=O)C2CCN(c3nnc(-n4cccc4)s3)CC2)C1 (stereo not drawn) -0.42
CCOc1ccc2[nH]c(=O)c(CN(Cc3nnnn3Cc3ccccc3)CC3CCCO3)cc2c1 (stereo not drawn) 0.154
COCCCNC(=S)NC(=O)c1ccccc1 1.23
O=c1[nH]n(-c2cccc(Cl)c2)c2ncccc12 0.268
CCOC(=O)C(=O)C1C(=O)Nc2ccccc21 (stereo not drawn)
COc1cccc(NC(=O)CN(C)CC(=O)Nc2ccc3c(c2)CCC3)c1 -0.353
Nc1nc(NCC2CCCO2)nc(Nc2ccccc2F)c1[N+](=O)[O-] (stereo not drawn) 0.249
CN(C)c1ccc(/C=C2\NC(=S)N(Cc3ccccc3)C2=O)cc1 2.56
O=C(NNS(=O)(=O)Cc1ccccc1)c1ccc([N+](=O)[O-])cc1 0.00978
Cc1cccc(C2C3=C(CCCC3=O)N=C3c4ccccc4C(=O)C32)c1 (stereo not drawn) 1.41
COC(=O)c1cc2occc2n1Cc1nc(-c2ccccc2C)oc1C 0.574
Cc1ccc(C(=O)NNc2ncnc3ccccc23)cc1 0.377
Cc1ccc(-c2nc3ccccc3[nH]c2=O)cc1 0.871
O=C(Cc1c(F)cccc1Cl)Nc1ncc([N+](=O)[O-])s1 -1.12
COc1ccc(CCNC(=O)C(=O)NCC2CCNCC2)cc1OC 0.52
O=C(Nc1nnc(-c2ccco2)o1)c1ccc(S(=O)(=O)N2CCOCC2)cc1 -0.75
O=C(Nc1ccc(C(=O)O)cc1)/C(=C/c1ccc([N+](=O)[O-])cc1)NC(=O)c1ccccc1 -0.11
CCOc1ccc(NC(=O)CN(C)CC(=O)NC(C)c2ccccc2)cc1OCC (stereo not drawn) -0.692
Cc1ccc(OCc2nc(C#N)c(N3CCCC3)o2)cc1 -0.743
CCN(CC(=O)Nc1cccc(S(N)(=O)=O)c1)Cc1nc2ccccc2c(=O)[nH]1 1.06
CC(=O)OCCOCn1cnn2c(=O)c(Br)c(C)nc12 0.438
S=c1[nH]nc(-c2ccccc2)n1/N=C/c1c[nH]c2ccccc12 0.491
Nn1c(SCc2ccccc2)nnc1C1CCCCC1 0.0386
Fc1cc(F)c2nc(N3CCOCC3)sc2c1 -0.123
S=c1[nH]nc(NCCc2ccccc2)s1 -1.55

B-score of Tl+ flux slope (higher = more flux/activation; lower = inhibition), active:
COc1ccc(-n2c(=S)[nH]c3sc4c(c3c2=O)CCc2ccccc2-4)cc1 11.6
O=C(Cc1csc(Nc2nc(=S)[nH]c3ccccc23)n1)NCCCN1CCN(c2cccc(Cl)c2)CC1 18.7
Cn1c(CCCOc2ccc(Cl)cc2Cl)n[nH]c1=S -7.28
Cc1cc(C)nc(SC(C)C(=O)N/N=C/c2cccs2)n1 (stereo not drawn) 5.07
c1ccc2c(C[n+]3csc4ccccc43)cccc2c1 4.99
COc1ccc(C(=O)NC2(C(F)(F)F)NC(=O)N(CCCc3ccccc3)C2=O)c(OC)c1OC (stereo not drawn) -3.82
COc1ccc([N+](=O)[O-])cc1NC(=O)COC(=O)/C=C/c1ccco1 -3.66
CCn1c(=S)[nH]c2sc3c(c2c1=O)CCCCC3 75.1
CCOc1cccc(/C=N/N2C(=O)CSC2=S)c1O 5.34
